Test results from the supplement of paper PMC9254222.
The full ranking holds about 1,100 compounds; the median of “Renilla luciferase signal (cell health) relative to plate median” is about 0.97, and the highest 2% start at about 1.6. Only a selection was taken, and the highest values are over-represented in it overall.

System: HEK293T (UBE3A T485A transfected, BAR Wnt reporter)
Test: Renilla luciferase signal (cell health) relative to plate median (fold (linear ratio)); higher = higher Renilla signal
Details: 24 h
Outline: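 Using Fugene 6, HEK293T cells in white 384-well plates (4500 cells/well; DMEM, 10% FBS, 37°C, 5% CO2) were transfected with a BAR firefly luciferase Wnt reporter, TK-Renilla and an expression plasmid. After four hours, robots dosed the chemicals at 0.01–100 uM, and a Dual-Glo luciferase readout followed 24 h later. Per-plate median-centred firefly/Renilla ratios gave Wnt activity, while per-plate median-centred raw Renilla signals gave cell health. Four biological replicates were averaged.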

SMILES | Renilla luciferase signal (concentration: 0.01 uM) | Renilla luciferase signal (concentration: 0.1 uM) | Renilla luciferase signal (concentration: 1 uM) | Renilla luciferase signal (concentration: 10 uM) | Renilla luciferase signal (concentration: 100 uM)
O=C(O)c1ccccc1C(c1ccc(O)cc1)c1ccc(O)cc1 [Phenolphthalin] | – | 1.11 | 1.1 | 0.958 | 0.886
O=C(O)c1cn(C2CC2)c2cc(N3CCNCC3)c(F)cc2c1=O [Ciprofloxacin] | 1.06 | 0.893 | 1.01 | 0.9 | 0.336
c1ccc(Nc2ccccc2)cc1 [Diphenylamine] | 1.09 | 1.05 | 1.06 | 1.09 | 1.82
CNC(CC(=O)O)C(=O)O (stereo not drawn) | 1.02 | 1.14 | 0.949 | 1.02 | 1.9
Cc1ccc(C(C)C)cc1 [p-Cymene] | – | 1.03 | 0.949 | 1.11 | 1.51
CC(C)CC(C)(O)C#CC(C)(O)CC(C)C (stereo not drawn) [2,4,7,9-Tetramethyl-5-decyne-4,7-diol] | – | 0.987 | 0.919 | 0.966 | 0.295
COc1cc(C(C)C)c2c(c1)S(=O)(=O)N(COc1cc(=O)n3cccc(OCCN4CCCCC4)c3n1)C2=O | – | 1.26 | 1.3 | 1.21 | 0.497
CC(C)(C)CC(C)(C)c1ccc(O)c(-n2nc3ccccc3n2)c1 [Octrizole] | – | 1.08 | 1.17 | 1.27 | 1.31
CC[C@H](C)C(=O)O[C@H]1C[C@H](O)C=C2C=C[C@H](C)[C@H](CC[C@@H](O)C[C@@H](O)CC(=O)[O-])[C@H]21.[Na+] [Pravastatin sodium] | – | 1.01 | 0.866 | 1.1 | 1.15
CCCCOC(=O)c1ccccc1 [Butyl benzoate] | – | 0.872 | 0.958 | 1.1 | 1.1
CCNc1nc(N)nc(Cl)n1 [Deisopropylatrazine] | 0.898 | 0.991 | 0.951 | 0.879 | 0.243
Nc1ccc(Nc2ccccc2)cc1 [N-Phenyl-1,4-benzenediamine] | – | 0.905 | 0.984 | 0.71 | 0.204
C=CCOC(Cn1ccnc1)c1ccc(Cl)cc1Cl (stereo not drawn) [Imazalil] | 0.797 | 0.885 | 0.939 | 0.777 | 0.0667
COC(=O)c1ccc(C(=O)OC)cc1 [Dimethyl terephthalate] | – | 0.95 | 1.09 | 1.01 | 1.36
Cc1cn([C@H]2C=C[C@@H](CO)O2)c(=O)[nH]c1=O [Stavudine] | – | 0.957 | 1.07 | 0.973 | 0.903
CCOc1ccc2c(c1)C(C)=CC(C)(C)N2 [Ethoxyquin] | – | 1 | 1.01 | 0.86 | 0.0339
CCCC(=O)O [Butanoic acid] | – | 1.03 | 1.11 | 1.14 | 1.73
N=C(N)c1ccc(OCCCCCOc2ccc(C(=N)N)cc2)cc1.O=S(=O)(O)CCO.O=S(=O)(O)CCO [Pentamidine isethionate] | – | 1.02 | 2.37 | 0.453 | 0.0508
CCOC(=O)C(C)Oc1ccc(Oc2cnc3cc(Cl)ccc3n2)cc1 (stereo not drawn) [Quizalofop-ethyl] | 1.1 | 0.758 | 0.993 | 0.953 | 1.88
CCCCCOC(=O)COc1cc(N2C(=O)C3=C(CCCC3)C2=O)c(F)cc1Cl [Flumiclorac-pentyl] | 0.938 | 0.9 | 1.01 | 0.974 | 1.62

SMILES | Renilla luciferase signal (concentration: 0.01 uM) | Renilla luciferase signal (concentration: 0.1 uM) | Renilla luciferase signal (concentration: 1 uM) | Renilla luciferase signal (concentration: 10 uM) | Renilla luciferase signal (concentration: 100 uM)
OCC(CO)(CBr)CBr [2,2-Bis(bromomethyl)-1,3-propanediol] | – | 0.999 | 0.961 | 1.01 | 1.07
O=C([O-])c1ccc2c(c1)nc(C(=O)NC1CCN(C3CC3)CC1)n2Cc1cc(-c2ccc(Cl)s2)on1.[Na+] | – | 0.987 | 0.823 | 0.947 | 0.531
CCOC(=O)C(C)Oc1ccc(Oc2nc3ccc(Cl)cc3o2)cc1 (stereo not drawn) [Fenoxaprop-ethyl] | 0.9 | 0.851 | 1.02 | 1.13 | 1.78
Cc1ccc2oc(CN(Cc3ccccc3)C(=O)Nc3c(F)cc(F)cc3F)c(-c3ccc(Cl)cc3)c2c1 | – | 0.953 | 0.858 | 0.846 | 0.482
CO[C@@H]1COCC[C@@H]1[NH2+][C@@H]1CC[C@@](C(=O)N2CCc3ncc(C(F)(F)F)cc3C2)(C(C)C)C1.O=C([O-])CCC(=O)O | – | 0.901 | 1.1 | 0.9 | 1.08
CCCCCCCC/C=C\CCCCCCCC(=O)OC[C@@H](O)[C@H]1OC[C@H](O)[C@H]1O [Sorbitan, mono-(9Z)-9-octadecenoate] | – | 1 | 0.88 | 0.863 | 0.85
C=CCCCCCCCCCCCC [1-Tetradecene] | – | 1.14 | 1.17 | 0.992 | 1.23
O=c1c(-c2ccc(O)cc2)coc2cc(O)cc(O)c12 [Genistein] | 0.617 | 0.604 | 0.77 | 0.58 | 1.01
CCOC(=O)CCC(=O)OCC [Diethyl butanedioate] | – | 0.922 | 0.965 | 0.973 | 1.25
c1ccc2occc2c1 [2,3-Benzofuran] | – | 0.785 | 0.78 | 0.808 | 1.07
CC(=O)OC1CC(C)OC(C)O1 (stereo not drawn) [Dimethoxane] | – | 1.23 | 1.1 | 1.26 | 1.63
CC(C)(C)c1cc(O)ccc1O [tert-Butylhydroquinone] | – | 0.651 | 0.859 | 0.989 | 0.227
O=C(O)CC(O)C(=O)O (stereo not drawn) [Malic acid] | – | 1.33 | 1.26 | 1.32 | 1.29
Nc1cccc(N)c1 [1,3-Benzenediamine] | – | 1.19 | 1.05 | 1.19 | 1.74
Cc1ccc(S(=O)(=O)NC(=O)NN2CCCCCC2)cc1 [Tolazamide] | – | 0.729 | 0.841 | 0.872 | 1.19
CC[C@H]1OC(=O)[C@H](C)[C@@H](O[C@H]2C[C@@](C)(OC)[C@@H](O)[C@H](C)O2)[C@H](C)[C@@H](O[C@@H]2O[C@H](C)C[C@H](N(C)C)[C@H]2O)[C@](C)(O)C[C@@H](C)C(=O)[C@H](C)[C@@H](O)[C@]1(C)O [Erythromycin] | – | 0.894 | 1.14 | 2.38 | 5.97
CCCCCCC(C)OC(=O)COc1nc(F)c(Cl)c(N)c1Cl (stereo not drawn) [Fluroxypyr-meptyl] | 1.04 | 1.3 | 1.15 | 1.2 | 2.31
CCOC(=O)COc1cc(-n2ncc(C(F)(F)F)c(C)c2=O)c(F)cc1Cl [Flufenpyr-ethyl] | 1.2 | 0.957 | 1.07 | 1.03 | 1.51
CCCC(CCC)C(=O)O [Valproic acid] | 0.788 | 0.847 | 0.87 | 0.883 | 1.56
Nc1ncn([C@@H]2O[C@H](CO)[C@@H](O)[C@H]2O)c(=O)n1 [5-azacytidine] | 0.936 | 0.572 | 0.391 | 0.138 | 0.596
